Screening results as filed in PubChem.
Ecoli rRNA inh = inhibitors of bacterial rRNA selective over humanized ribosomes; E. coli WT GFP vs humanized-ribosome RFP mutants, fluorescence, 24 h; stronger effect = lower value; DMSO median 0, no signal -100; GFP signal change (wild-type ribosome), % (concentration not given with the values); hit rate 1.6% among 350,000; AID 720706;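 active = significant combined selectivity score with lowered wild-type GFP, culture density cut under 30%, mutant RFP and density less affected; inactive = any of these conditions unmet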
Wnt bcat act = activates Wnt/beta-catenin signaling in a reporter cell assay | activator, plate reader | activation, % at 9.35 µM | hit rate 1.2% among 300,000 | AID 743398; in the data active = activation above about 30%, passing the limit was not always enough; inconclusive = no clear call, values can overlap the other calls;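 also: 0% = neutral control wells and 100% = positive control wells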
MLL AF4-AF9 inh = blocks AF4 peptide binding to human AF9; inhibition, % at 10 µM; hit rate 0.47% among 350,000; AlphaScreen, biotin-AF4 peptide binding to FLAG-AF9; P42568;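 active = every replicate reaching a set inhibition limit, whatever the replicate mean, cut at about 25% in these data; inconclusive = mean inhibition reaches that limit but some replicates miss it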;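 also: 0% = plate neutral control median and 100% = total signal loss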
Target sequence (P42568 whole entry, looked up): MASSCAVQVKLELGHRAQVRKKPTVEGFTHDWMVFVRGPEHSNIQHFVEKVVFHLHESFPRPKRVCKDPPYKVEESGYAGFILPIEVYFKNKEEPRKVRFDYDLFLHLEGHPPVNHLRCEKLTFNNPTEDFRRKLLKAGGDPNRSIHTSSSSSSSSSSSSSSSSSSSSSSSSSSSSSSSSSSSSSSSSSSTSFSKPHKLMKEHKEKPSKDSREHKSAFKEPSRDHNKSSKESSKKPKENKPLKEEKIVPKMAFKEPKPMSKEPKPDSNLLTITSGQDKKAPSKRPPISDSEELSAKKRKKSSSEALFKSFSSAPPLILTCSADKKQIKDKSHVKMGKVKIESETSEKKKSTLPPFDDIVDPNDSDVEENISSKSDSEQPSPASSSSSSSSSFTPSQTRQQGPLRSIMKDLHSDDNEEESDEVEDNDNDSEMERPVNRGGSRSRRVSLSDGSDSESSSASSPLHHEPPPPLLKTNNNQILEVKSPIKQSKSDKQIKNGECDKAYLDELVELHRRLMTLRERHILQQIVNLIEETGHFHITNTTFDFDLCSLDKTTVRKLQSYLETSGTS
esBAF inh = inhibitors of esBAF chromatin remodeling in mouse ES cells; reporter increase, % at 12.5 µM; Bmi1-luciferase knock-in reporter, 24 h; 100% = twice the neutral-well signal; hit rate 2% among 350,000; in the data active = activation above about 40%; inconclusive = no clear call, values can overlap the other calls;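 also: 0% = median of the plate's neutral control wells and 100% = double that signal; a rise in the Bmi1 reporter signal indicates esBAF inhibition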
MITF TRPM1 HTS = MITF TRPM1 promoter activation in melanoma cells; SK-MEL-5 TRPM1-promoter luciferase, 24 h; % of positive control, neutral wells = 0; activation, % at 12.5 µM; hit rate 0.75% among 300,000; AID 588334;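 active = mean activation of at least 80% with every replicate also reaching 80%; inconclusive = mean reaches 80% but some replicate falls short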;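 also: 0% = neutral control wells and 100% = parthenolide positive control wells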
Active calls of the source: *; u = inconclusive; x = no result shown. This is a sample that favours compounds with a hit; in the whole collection about 3.7% have one here.

SMILES	Ecoli rRNA inh	Wnt bcat act	MLL AF4-AF9 inh	esBAF inh	MITF TRPM1 HTS
N#C/C(=N\Nc1ccc(F)cc1)C(=N)N1CCCCC1	x	x	x	13	114*
CC(=C/c1ccco1)/C=N/NC(=O)Cc1cccn1C	24	x	1	x	20
C#CCNC(=O)C1=C[C@@H](c2csc3ccccc23)[C@H](CCCO)[C@@H](OCC)O1	-7	-8	-1	7	11
O=c1cccc(-c2ccc3ccccc3c2)o1	-25	11	9	x	x
Cc1ccc(/C=C/C(=O)N2CCCC(C)C2)cc1 (stereo not given)	2	-2	-1	x	88*
CC(C)NC(=O)c1cc(-c2cccs2)on1	x	55*	x	35	x
CCOC(=O)c1c(C)n(OCc2ccccc2)c2ccc3nonc3c12	9	-2	33*	-3	12
CCOc1ccc(NC(=S)NNC(=O)c2ccc(Br)cc2)cc1	-15*	0	0	x	-1
COc1ccccc1OCC(=O)Nc1ccc2c(c1)OCCO2	-8	4	-3	45*	u
Cc1cc(/C=C(\C#N)C(=O)NC2CC2)c(C)[nH]1	x	u	x	x	94*
CCCCCCC#Cc1cncc(C(=O)NNC(=O)Nc2cc(Cl)cc(Cl)c2)c1	0	42*	-3	x	x
Cc1ccc(-n2c(C)nnc2SCC(=O)N2CCc3ccccc3C2)cc1C	x	8	x	3	-9
C=CCNC(=O)[C@@H]1[C@H]2C(=O)O[C@H](c3ccccc3)[C@H](c3ccccc3)N2[C@H](c2ccccc2OCCO)[C@@]12C(=O)Nc1ccc(C#Cc3ccc(OC)cc3)cc12	x	x	0	x	x
O=C(OCc1csc(-c2ccccc2)n1)c1cccs1	x	-2	x	14	x
COC(=O)Cc1ccc(NC(=O)c2cccs2)cc1	x	18	x	49*	68
O=C(CSc1cn(Cc2ccccc2)c2ccccc12)N1CCOCC1	-3	18	3	79*	52
COc1cc(C2CC(C(F)(F)F)n3ncc(C(=O)O)c3N2)cc(OC)c1OC (stereo not given)	x	-9	x	x	x
c1cnc(SCCOc2cccc3ccccc23)nc1	x	x	x	x	106*
Cc1cc(Nc2ccccc2)n(C(=O)c2ccc(Cl)cc2)n1	5	x	-7	53*	14
CCOC(=O)c1cccc(N/C=C/C(=O)c2ccc(OC)c(OC)c2)c1	x	x	x	53*	25
O=C(CCc1ccccc1)Nc1nc2c(F)cc(F)cc2s1	-16	22	5	u	77
O=C(CSc1nccc2ccccc12)N1CCN(Cc2ccc3c(c2)OCO3)CC1	-4	-2	2	-1	-3
CCOC(=O)c1cc2c(s1)-c1ccccc1CC2	x	0	x	57*	32
COc1ccc(CN(C)C(=O)CNC(=O)CNC(=O)c2ccc(Cl)cc2Cl)cc1F	3	1	1	-3	-12
Cc1ccc(S(=O)(=O)NC2=C(N3CCN(c4ccccc4F)CC3)C(=O)c3ccccc3C2=O)cc1	-18	0	35*	37	-6
SMILES	Ecoli rRNA inh	Wnt bcat act	MLL AF4-AF9 inh	esBAF inh	MITF TRPM1 HTS
Cc1cccc(N=[N+]([O-])c2cccc(C)n2)n1	6	13	0	57*	70
CC(=O)c1ccc(N2CCN(Cc3nc(Cc4ccccc4)no3)CC2)cc1	-12	-3	1	x	-3
CCCCN=C(C)c1c(O)c2ccccc2oc1=O	x	-1	x	42*	x
Cc1ccc(SCc2nc(-c3ccncc3)no2)cc1	x	x	x	18	20
COc1cc(OC)cc(C(=O)Nc2cccc3ccccc23)c1	-12	-2	4	-11	-10
C[C@H]1CCCCO[C@@H](CN(C)C(=O)Nc2ccc(F)cc2)[C@@H](C)CN([C@@H](C)CO)C(=O)c2cc(NC(=O)Cc3ccccc3)ccc2O1	4	x	0	4	x
Cc1ccc(-c2cc3ccccc3nc2N)cc1	-18	20	1	47*	x
c1ccc(OCCNc2ccn3nc(-c4cccs4)cc3n2)cc1	-32	-2	-7	64*	x
Cc1[nH]c2ccc(OC(F)(F)F)cc2c1CCN1C(=O)c2ccc(C(=O)O)cc2C1=O	-45	-1	0	-8	0
CC(=O)Nc1nc2c(s1)CCc1ccccc1-2	-6	0	1	9	-13
N/C(=N\OC(=O)COc1ccc(Cl)cc1Br)c1cccnc1	9	12	-2	x	u
O=C(OCC(=O)N1CCC(Cc2ccccc2)CC1)c1ccccc1O	-7	-3	5	x	90*
COc1ccc2c(c1)CCC1C2=NN(/C(C)=C\C(C)=O)C1c1ccc(F)cc1 (stereo not given)	3	52*	4	x	27
O=C(Nc1nc(-c2ccccc2)cs1)c1ccco1	-36	43*	1	x	x
Cc1occc1C(=O)N/N=C/C=C/c1ccc(N(C)C)cc1	-10	11	6	61*	48
CCCCS(=O)CC(COc1ccc(Cl)cc1)OC(=O)c1ccccc1 (stereo not given)	-44	22	x	-1	-3
COc1ccc(C(=O)Cc2ccc3c(c2)OCO3)c(O)c1	x	37*	x	x	77
COc1ccc(S(=O)(=O)Nc2cccc3c2O[C@H](CN(C)Cc2ccc4c(c2)OCO4)[C@@H](C)CN([C@@H](C)CO)C3=O)cc1	-5	x	2	0	x
CC(=NNc1nc2ccccc2s1)c1ncccn1	x	75*	1	x	-33
O=C(Nc1ccc(F)cc1)N1CC(=O)N2[C@H](CO)[C@H](c3ccc(-c4cccc(F)c4)cc3)[C@@H]2C1	-42	x	-6	x	x
CO[C@@H]1CN(C)C(=O)c2cc(NC(=O)Nc3ccccc3F)ccc2OC[C@H](C)NC[C@@H]1C	1	x	-11	1	x
CCCc1cc(C(=O)Nc2cccc(Cl)c2C)no1	-5	14	-5	58*	50
CC1(C)CC(NCc2ccncc2)CC(C)(C)N1	28	0	-1	-1	-5
COC(=O)c1ccc(N2CCN(c3ccccc3)CC2)nc1	9	25	1	50*	100*
Fc1cccc(Cn2ccc(-c3ccc4c(c3)OCO4)n2)c1	x	x	x	64*	x
SMILES	Ecoli rRNA inh	Wnt bcat act	MLL AF4-AF9 inh	esBAF inh	MITF TRPM1 HTS
O=C(Cn1c(=O)oc2cc(S(=O)(=O)NCc3ccccc3)ccc21)N1CCCC1	-22	-2	29*	x	4
CCOC(=O)CC(=O)CSc1nc2c(sc(=S)n2-c2ccc(C)c(C)c2)c(=O)[nH]1	-18	0	2	-5	-1
CC1CN(Cc2csc(-c3ccc(Cl)cc3)n2)CC(C)O1 (stereo not given)	-24	3	3	47*	21
Cc1cc(C)c2c(N)c3ccccc3nc2n1	x	-1	x	3	x
CC1(C)C(CC(=O)O)CC1C(=O)O (stereo not given)	11	0	-5	0	7
CC1CCCN(C(=O)Cc2cccc3ccccc23)C1 (stereo not given)	-29*	2	0	3	3
O=C(Nc1ccc2oc(-c3ccccc3F)nc2c1)c1ncn[nH]1	x	52*	x	-3	3
O=C(OCC(=O)c1cccc2ccccc12)c1ccc(CO)cc1	-16	9	-1	x	137*
